From PubChem BioAssay (NCI)
“And” between values parts separate entries of the source, which are not always exact repeats. Identical values can stand only once. This is part of a sample that, as a whole, favours compounds with a hit. Of some 79,000 tested, about 15% had one in any assay. More than one record can exist for a structure, and the calls need not agree. The source made the active and inactive calls. No stated cut-off is given here; in the data, active means growth inhibition above about 70%; inactive means the rest.

Assay: NCI Yeast Anticancer Drug Screen. Data for the rad50 strain (AID 155);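 further: 0% = growth of vehicle-only cultures of the same strain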
Details: S. cerevisiae rad50 strain growth inhibition; at 50.0 µM (retest, dose inferred, filed as 5.0); stronger effect = higher value
Summary of the method: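 Readout: growth inhibition relative to vehicle-treated cultures. Compound exposure was carried out in a genetically defined yeast strain deficient in DNA damage repair.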
For CNC(=O)OCc1c(COC(=O)NC)c(-c2ccc(Cl)cc2)n2c1CCC2, the growth inhibition was 11% (inactive).
In the case of CC(=O)OC1CC2C(C)(C)C(=O)C=C[C@]2(C)C2CCC3(C)C(=CCC3[C@H](CO)C[C@H](O)C(=O)C(C)(C)O)[C@]12C (stereo partly specified), the growth inhibition is reported as 23% (inactive).
In the case of CCCCCCOC(=O)NCCOC(=O)Nc1ccccc1, the growth inhibition is reported as 5% (inactive).
In the case of C[C](C)(C)[Ge]([O][Ge]([c]1ccccc1)[c]1ccccc1)([O][Ge]([c]1ccccc1)[c]1ccccc1)[C](C)(C)C, the growth inhibition is reported as 63% (inactive).
In the case of CCc1c(Cl)c(C)cc(O)c1Cl, the growth inhibition is reported as 91% (active).
In the case of Cc1nc(Nc2ccccc2[N+](=O)[O-])sc1C(=O)CC(=O)C(=O)Nc1c(C(C)C)cccc1C(C)C, the growth inhibition is reported as 1% (inactive).
In the case of O=[N+]([O-])c1cccc2nc3ccccc3c(NCCCn3ccnc3[N+](=O)[O-])c12, the growth inhibition is reported as 94% (active).
For CCCCCCC(O)CNCc1ccnc2ccc(OC)cc12 (stereo unspecified), the growth inhibition was 51% (inactive).
For Cc1c2cccc(Sc3ccccc3)c2c2c3c(cccc13)[S+](c1ccccc1)C2 (stereo unspecified), the growth inhibition was 97% (active).
In the case of C=C1CCC(O)C/C1=C/C=C1\CCCC2(C)C1CCC2C(C)CCCC(C)C (stereo unspecified), the growth inhibition is reported as 84% (active).
With NC1=NNC2(C(N)=N1)c1ccccc1-c1ccccc12 the growth inhibition was 93% (active).
In the case of COc1cc2cc3c4cc(OC)c(OC)cc4cc[n+]3c(C)c2cc1OC, the growth inhibition is reported as 92% (active).
In the case of COC(=O)NC1C(C)OC(OC2C/C=C(/C)C3C=CC4C(OC5CC(OC6CC(O)C(OC7CC(O)C(OC)C(C)O7)C(C)O6)C(O)C(C)O5)C(C)CC(C)C4C3(C)/C(O)=C3\C(=O)OC4(CC(C)C(CO)=CC4/C=C\2C)C3=O)CC1(C)[N+](=O)[O-] (stereo unspecified), the growth inhibition is reported as 40% (inactive).
In the case of O=C1CSC(c2cccc(Cl)c2)N1c1ccc(-c2ccc(-n3c(-c4ccccc4)nc4ccccc4c3=O)cc2)cc1 (stereo unspecified), the growth inhibition is reported as 61% (inactive).
For CCOC(=O)C(C(=O)OCC)=P(c1ccccc1)(c1ccccc1)c1ccccc1, the growth inhibition was 36% (inactive).
For COc1ccc(N=CN(C)C)c(C)c1, the growth inhibition was 78% (active).
With Cc1cc(S(=O)(=O)Nc2nnc3cnc4ccccc4n23)c(S)cc1Cl the growth inhibition was 60% (inactive).
For O=C(Oc1ccc2c(c1)CN(Cc1ccccc1)CO2)c1ccccc1, the growth inhibition was 46% (inactive).
With CN(C)[C@@H]1C(=O)C(C(N)=O)=C(O)[C@@]2(O)C(=O)C3=C(O)c4c(O)cccc4C[C@H]3C[C@@H]12 the growth inhibition was 99% (active).
For O=[N+]([O-])c1ccc2c(c1)/C(=N/N=C1c3ccccc3Cc3ccccc31)c1cc([N+](=O)[O-])cc([N+](=O)[O-])c1-2, the growth inhibition was 96% (active).
In the case of Cc1nc2c(Br)cc(Br)cc2c(=O)n1-c1ccccc1NC1OCC(O)C(O)C1O (stereo unspecified), the growth inhibition is reported as 74% (active) and 68% (inactive).
For Cc1cc(N(CCOS(C)(=O)=O)CCOS(C)(=O)=O)ccc1C=Nc1ccc(-c2nc(Cc3ccccc3)sc2C)cc1, the growth inhibition was 95% (active) and 49% (inactive).

Same assay, conditions: S. cerevisiae rad50 strain growth inhibition; at 50.0 µM; stronger effect = higher value
In the case of O=C1/C(=C/c2ccccc2)CCCC1CN1CCCCC1 (stereo unspecified), the growth inhibition is reported as 72.3% (active).
For C#CCN(Cc1ccc2nc(N)[nH]c(=O)c2c1)c1ccc(C(=O)NC(CCC(=O)O)C(=O)O)cc1 (stereo unspecified), the growth inhibition was 77.5% (active) and 72.5% (active).
With CCOC1(c2cccc([N+](=O)[O-])c2)c2ccccc2Oc2ccccc21 the growth inhibition was 51.8% (inactive).
In the case of O=C(O)CNC(=S)Nc1ccccc1, the growth inhibition is reported as 4.35% (inactive) and 69.5% (inactive).
For N/C(=N/N=C/c1cc(Br)cc(Br)c1O)NO, the growth inhibition was 96.1% (active).
With C[Si](C)(C)/C=C/CCNC(C#N)c1ccccc1 (stereo unspecified) the growth inhibition was 89.7% (active).
With CCCCCCCCCCCCCCCCOP(=O)(O)OCC(N)C(=O)O (stereo unspecified) the growth inhibition was 98.4% (active).
In the case of CC1=C(C(=O)NCc2ccccc2)C(c2ccccc2)C(C(=O)NCc2ccccc2)=C(C)N1, the growth inhibition is reported as 75.5% (active).
In the case of O=[N+]([O-])c1cc(S(=O)(=O)Nc2ccccc2)ccc1Nc1ccccc1, the growth inhibition is reported as 80% (active).
For COc1cc2ccnc(-c3c4ccccc4c(N)c4c(OC)c(OC)ccc34)c2cc1OC, the growth inhibition was 19.3% (inactive).
For CCOC(=O)C(Br)C(Br)c1ccccc1Cl (stereo unspecified), the growth inhibition was 99.7% (active).
In the case of CCOC(=O)C1=C(C)NC(C)=C(C(=O)OCCNC(=O)c2ccc(N=[N+]=[N-])cc2)C1c1ccccc1C(F)(F)F (stereo unspecified), the growth inhibition is reported as 40.1% (inactive).
In the case of Cc1cc(C)c(NC(=S)NC(=O)c2ccccc2)cc1C, the growth inhibition is reported as 18.4% (inactive).
With CNCCCNc1c2ccccc2nc2cccc([N+](=O)[O-])c12 the growth inhibition was 84.8% (active).
In the case of COc1c(O)c(C=O)c(Br)c(C=O)c1O, the growth inhibition is reported as 98.2% (active).
With Cc1c(C)c(C)c(CSC(=N)N)c(C)c1C the growth inhibition was 91.8% (active).
For O=C(CSC(=S)N1CCCCC1)Nc1nc2c(s1)CCCC2, the growth inhibition was 74.3% (active).
In the case of CNC(=O)OCc1c(COC(=O)NC)c(-c2ccc(Cl)cc2)n2c1CCC2, the growth inhibition is reported as 56.3% (inactive).
For CC(=O)OC1CC2C(C)(C)C(=O)C=C[C@]2(C)C2CCC3(C)C(=CCC3[C@H](CO)C[C@H](O)C(=O)C(C)(C)O)[C@]12C (stereo partly specified), the growth inhibition was 44.9% (inactive).
With CCCCCCOC(=O)NCCOC(=O)Nc1ccccc1 the growth inhibition was 19.7% (inactive).
For C[C](C)(C)[Ge]([O][Ge]([c]1ccccc1)[c]1ccccc1)([O][Ge]([c]1ccccc1)[c]1ccccc1)[C](C)(C)C, the growth inhibition was 71.9% (active).
For CCc1c(Cl)c(C)cc(O)c1Cl, the growth inhibition was 91.4% (active).
For Cc1nc(Nc2ccccc2[N+](=O)[O-])sc1C(=O)CC(=O)C(=O)Nc1c(C(C)C)cccc1C(C)C, the growth inhibition was -1.6% (inactive).
In the case of O=[N+]([O-])c1cccc2nc3ccccc3c(NCCCn3ccnc3[N+](=O)[O-])c12, the growth inhibition is reported as 80% (active).
With CCCCCCC(O)CNCc1ccnc2ccc(OC)cc12 (stereo unspecified) the growth inhibition was 76.8% (active).
In the case of Cc1c2cccc(Sc3ccccc3)c2c2c3c(cccc13)[S+](c1ccccc1)C2 (stereo unspecified), the growth inhibition is reported as 90.9% (active).
With C=C1CCC(O)C/C1=C/C=C1\CCCC2(C)C1CCC2C(C)CCCC(C)C (stereo unspecified) the growth inhibition was 51.8% (inactive).
For NC1=NNC2(C(N)=N1)c1ccccc1-c1ccccc12, the growth inhibition was 86.2% (active).
With COc1cc2cc3c4cc(OC)c(OC)cc4cc[n+]3c(C)c2cc1OC the growth inhibition was 51.4% (inactive).
With COC(=O)NC1C(C)OC(OC2C/C=C(/C)C3C=CC4C(OC5CC(OC6CC(O)C(OC7CC(O)C(OC)C(C)O7)C(C)O6)C(O)C(C)O5)C(C)CC(C)C4C3(C)/C(O)=C3\C(=O)OC4(CC(C)C(CO)=CC4/C=C\2C)C3=O)CC1(C)[N+](=O)[O-] (stereo unspecified) the growth inhibition was 5.7% (inactive).
With O=C1CSC(c2cccc(Cl)c2)N1c1ccc(-c2ccc(-n3c(-c4ccccc4)nc4ccccc4c3=O)cc2)cc1 (stereo unspecified) the growth inhibition was 66.8% (inactive).
In the case of CCOC(=O)C(C(=O)OCC)=P(c1ccccc1)(c1ccccc1)c1ccccc1, the growth inhibition is reported as 12.4% (inactive).
With COc1ccc(N=CN(C)C)c(C)c1 the growth inhibition was 91.5% (active).
With Cc1cc(S(=O)(=O)Nc2nnc3cnc4ccccc4n23)c(S)cc1Cl the growth inhibition was -14.9% (inactive).
In the case of O=C(Oc1ccc2c(c1)CN(Cc1ccccc1)CO2)c1ccccc1, the growth inhibition is reported as 79.2% (active).
With CN(C)[C@@H]1C(=O)C(C(N)=O)=C(O)[C@@]2(O)C(=O)C3=C(O)c4c(O)cccc4C[C@H]3C[C@@H]12 the growth inhibition was 85.1% (active).
In the case of O=[N+]([O-])c1ccc2c(c1)/C(=N/N=C1c3ccccc3Cc3ccccc31)c1cc([N+](=O)[O-])cc([N+](=O)[O-])c1-2, the growth inhibition is reported as 82.7% (active).
With Cc1nc2c(Br)cc(Br)cc2c(=O)n1-c1ccccc1NC1OCC(O)C(O)C1O (stereo unspecified) the growth inhibition was 94.5% (active) and 89.8% (active).
In the case of Cc1cc(N(CCOS(C)(=O)=O)CCOS(C)(=O)=O)ccc1C=Nc1ccc(-c2nc(Cc3ccccc3)sc2C)cc1, the growth inhibition is reported as 52.9% (inactive).
